Results on 16 compounds are retold here after PubChem BioAssay (NCI).

Some test systems named below: T-47D breast; BT-549 breast; MDA-MB-435 melanoma; SW-620 colon; MCF7 breast; HCT-116 colon; HCC-2998 colon; KM12 colon.
Experiment in all cases: NCI-60 one-dose screen, 48 h (100 = growth as untreated, 0 = no growth, -100 = all killed)
What all share (conditions): 10 µM unless noted

The structures appear in SMILES notation. Compounds without any hit were thinned out: in the full panel of roughly 83,000, 20% have a hit.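 Values shown are percent growth following 48 h exposure of cells in 96-well plates to a single concentration of compound; below 10 was considered active.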 Unmarked numbers belong to inactive results. Active and inactive are the calls of the source.

As for `Oc1ccc(Cl)cc1C(c1cc(Cl)ccc1O)C(Cl)(Cl)Cl`, the growth was 9.95% (active) in the assay on T-47D breast; 44.9% in the assay on BT-549 breast; 29.4% with MDA-MB-435 melanoma; 4.62% (active) in the assay on SW-620 colon; 8.95% (active) with MCF7 breast; -35.2% (active) with HCT-116 colon. For the same compound, the growth in the assay with HCC-2998 colon was -45.5% (active); with KM12 colon, -55.5% (active).
For `COc1cc(-c2ccc(-[n+]3nc(-c4ccc([N+](=O)[O-])cc4)nn3-c3ccc([N+](=O)[O-])cc3)c(OC)c2)ccc1-[n+]1nc(-c2ccc([N+](=O)[O-])cc2)nn1-c1ccc([N+](=O)[O-])cc1`, the growth with T-47D breast is -34.2% (active); in the assay on BT-549 breast it was 26.9%; in the assay with MDA-MB-435 melanoma, -58.4% (active); in the assay on SW-620 colon it was 2.63% (active); in the assay on MCF7 breast, -65% (active); in the assay with HCT-116 colon, 6.85% (active). Also, the growth in the assay with HCC-2998 colon is 29.8%; in the assay with KM12 colon, 25.4%.
As to `CCOc1ccc(C(C[N+](=O)[O-])Sc2ccccc2N)cc1` (stereo unspecified), the growth in the assay on T-47D breast was 42.8%; in the assay on BT-549 breast, -74.9% (active); in the assay with MDA-MB-435 melanoma, 3.44% (active); in the assay with SW-620 colon, -40.4% (active); in the assay on MCF7 breast it was 0.363% (active); with HCT-116 colon it was -55.6% (active). Moreover, the values for the growth in the assay with HCC-2998 colon and in the assay on KM12 colon were -82.3% (active) and -51.3% (active), respectively.
Regarding `O=C1/C(=C\c2ccc([N+](=O)[O-])cc2)CS(=O)(=O)C/C1=C/c1ccc([N+](=O)[O-])cc1`, the growth is -56% (active) in the assay on T-47D breast; -82.2% (active) in the assay on BT-549 breast; -75% (active) with MDA-MB-435 melanoma; -71.6% (active) in the assay with SW-620 colon; -58.5% (active) in the assay on MCF7 breast; -100% (active) with HCT-116 colon. In the assay with KM12 colon, the growth is -89.4% (active).
`S=c1[nH]c2cc(Cl)ccc2s1`: the growth in the assay on T-47D breast is 90.4%; in the assay with BT-549 breast, 100%; in the assay on MDA-MB-435 melanoma, 98.8%; with SW-620 colon, 113%; in the assay with MCF7 breast, 95.2%; with HCT-116 colon, 96.6%. For the same compound, the growth in the assay on HCC-2998 colon was 97.4%; with KM12 colon, 96.5%.
For the compound `CCC1CCCCN1C(=S)N/N=C(\C)c1ccccn1` (stereo unspecified), the growth was 4.58% (active) in the assay on T-47D breast; 30.8% in the assay with BT-549 breast; 3.24% (active) in the assay with MDA-MB-435 melanoma; 9.32% (active) with SW-620 colon; 13% in the assay on MCF7 breast; 5.51% (active) with HCT-116 colon. The growth in the assay with HCC-2998 colon is 17.9%; in the assay with KM12 colon, 4.56% (active).
With `CC(C)=C1C=C2CC[C@@H]3[C@](C)(CCC[C@@]3(C)C(=O)O)[C@H]2CC1`, the growth in the assay with T-47D breast is 97.6%; in the assay on BT-549 breast, 126%; in the assay with MDA-MB-435 melanoma, 101%; with SW-620 colon, 102%; in the assay on MCF7 breast, 95.9%; in the assay on HCT-116 colon, 107%. The growth in the assay on KM12 colon is 101%.
Turning to `Cc1nc([N+](=O)[O-])c(Sc2nncc(-c3ccccc3)n2)n1C`, the growth is 15.3% with T-47D breast; 66.6% in the assay with BT-549 breast; 76.3% in the assay with MDA-MB-435 melanoma; 77.1% with SW-620 colon; 43.8% in the assay on MCF7 breast; 53.2% in the assay with HCT-116 colon. The growth in the assay with HCC-2998 colon was 98.3%; in the assay with KM12 colon it was 104%.
For the compound `CC(=O)C1Cc2ccccc2C1=O` (stereo unspecified), the growth is 101% in the assay on T-47D breast; 91.3% with BT-549 breast; 103% in the assay on MDA-MB-435 melanoma; 101% in the assay on SW-620 colon; 95.4% in the assay on MCF7 breast; 103% in the assay on HCT-116 colon. Also, the growth with HCC-2998 colon was 108%; with KM12 colon, 102%.
Regarding `OC(Cc1cc(CC(O)(C(F)(F)F)C(F)(F)F)nc(CC(O)(C(F)(F)F)C(F)(F)F)c1)(C(F)(F)F)C(F)(F)F`, the growth in the assay on T-47D breast is -1.31% (active); in the assay on BT-549 breast, 11.3%; with MDA-MB-435 melanoma, 0.574% (active); in the assay on SW-620 colon it was 14.6%; in the assay with MCF7 breast, 4.14% (active); in the assay on HCT-116 colon, 3.99% (active). For the same compound, the growth in the assay with HCC-2998 colon is 23.9%; with KM12 colon, 1.25% (active).
As for `O=[N+]([O-])c1ccc(C(Br)c2ccc([N+](=O)[O-])cc2)cc1`, the growth is 83.8% in the assay with T-47D breast; 77.3% in the assay on BT-549 breast; 64.8% in the assay on MDA-MB-435 melanoma; 11.1% in the assay with SW-620 colon; 70.8% with MCF7 breast; 21.3% with HCT-116 colon. Also, the growth in the assay with HCC-2998 colon was 90.4%; in the assay with KM12 colon it was 60.3%.
As for `CCN(CC)CC(O)c1cc(-c2ccc(Cl)cc2)nc2cc(Cl)ccc12` (stereo unspecified), the growth was 12.9% with T-47D breast; 81.6% in the assay with BT-549 breast; 13.1% in the assay on MDA-MB-435 melanoma; 31.5% with SW-620 colon; -28.4% (active) in the assay with MCF7 breast; -0.822% (active) in the assay on HCT-116 colon. In addition, the growth with HCC-2998 colon was 26.4%; in the assay on KM12 colon, -36.6% (active).
Consider `CC12CCC(O)CC1=CCC1C2CCC2(C)C3=NN=CC3CC12` (stereo unspecified), for which the growth with T-47D breast was 110%; in the assay on BT-549 breast, 124%; in the assay with MDA-MB-435 melanoma, 53%; in the assay on SW-620 colon, 103%; in the assay on MCF7 breast it was 107%; in the assay on HCT-116 colon, 108%. Moreover, the growth was 107% in the assay on HCC-2998 colon and 94.3% in the assay with KM12 colon.
As for `COc1c(C)c2c(c(O)c1C/C=C(\C)CCC(=O)O)C(=O)OC2`, the growth with T-47D breast is 44.7%; with BT-549 breast, 35.4%; with MDA-MB-435 melanoma, 30.1%; in the assay on SW-620 colon, 21.7%; in the assay with MCF7 breast, 23.9%; in the assay on HCT-116 colon it was 13.3%. The growth was 33.3% in the assay with HCC-2998 colon and 29.1% in the assay on KM12 colon.
Take `COc1ccc2c(c1)c(CC(=O)O)c(C)n2C(=O)c1ccc(Cl)cc1`: the growth was 107% in the assay on T-47D breast; 66.9% in the assay with BT-549 breast; 96.8% in the assay with MDA-MB-435 melanoma; 98.8% in the assay on SW-620 colon; 83.7% in the assay on MCF7 breast; 95.2% with HCT-116 colon. For the same compound, the growth with HCC-2998 colon is 108%; in the assay on KM12 colon it was 99.2%.
Take `c1ccc2sc(SSN3CC4CCC(CC4)C3)nc2c1`: the growth was 96.5% with T-47D breast; 126% in the assay on BT-549 breast; 108% with MDA-MB-435 melanoma; 110% with SW-620 colon; 107% in the assay with MCF7 breast; 103% in the assay with HCT-116 colon. The growth was 123% in the assay on HCC-2998 colon and 145% in the assay with KM12 colon.
